# Reference: PubChem BioAssay (NCATS)
# Values joined by “and” are separate entries in the source; they are usually repeats but may differ in a detail not shown here. Equal entries are not always repeated. Records with an inconclusive call do not appear. A call without a number means that no potency is given here. Some structures have more than one record in an assay (separate samples or runs), and their calls can disagree. Active and inactive are the calls of the source. The call rests on the fitted dose curve; in most records, active means well fitted curve in the direction sought with a large enough effect; inconclusive means small, poorly fitted or top-dose-only effect, or another doubt; inactive means no such curve, though single readings can be large; an effect the other way counts as inactive or inconclusive.
# Tests used:
# SC27B = experiment: qHTS profiling for inhibitors of Plasmodium falciparum proliferation (AID 504749); further: nearly all actives have a fitted effect of over 60% in size; further: potency means the concentration at half of the fitted maximal effect; settings: P. falciparum in erythrocytes, SYBR Green DNA, 72 h; series mostly up to 28.7 µM
# In short: (§1)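 Infected RBCs, 0.3% parasitemia/2.5% Hct final; cpd 72 h, 37 C, 5% CO2; lysis buffer with saponin/triton/SYBR Green I, o/n RT dark; FI 485/535; norm. to artemisinin (0.29 uM) and DMSO.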
# TAB109 = experiment: as above; settings: P. falciparum in erythrocytes, SYBR Green DNA, 72 h; series mostly up to 28.7 µM
# In short: as §1
# TAB113 = experiment: as above; settings: P. falciparum in erythrocytes, SYBR Green DNA, 72 h; series mostly up to 28.7 µM
# In short: as §1
# TAB165 = experiment: as above; settings: P. falciparum in erythrocytes, SYBR Green DNA, 72 h; series mostly up to 28.7 µM
# In short: as §1
# W2 = experiment: as above; settings: P. falciparum in erythrocytes, SYBR Green DNA, 72 h; series mostly up to 28.7 µM
# In short: as §1
# CRL-7250 = normal cell line; experiment: Cytotoxic Profiling of Annotated Libraries Using Quantitative High-Throughput Screening (AID 1296008); settings: Five cell lines viability, CellTiter-Glo ATP luminescence, 48-72 h; max response: stronger effect = lower value; further: nearly all actives have a fitted effect of over 60% in size; further: potency means the concentration at half of the fitted maximal effect
# In short: (§2)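 Cytotoxicity was measured as CellTiter-Glo ATP luminescence, read after 10 min at room temperature. Compound treatment of the cells lasted 48 or 72 hr at 37 degrees Celsius in a qHTS format.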
# HEK293 = experiment: as above; settings: Five cell lines viability, CellTiter-Glo ATP luminescence, 48-72 h; max response: stronger effect = lower value
# In short: as §2
# HaCat [1] = experiment: as above; settings: Five cell lines viability, CellTiter-Glo ATP luminescence, 48-72 h; max response: stronger effect = lower value
# In short: as §2
# KB-3-1 = experiment: as above; settings: Five cell lines viability, CellTiter-Glo ATP luminescence, 48-72 h; max response: stronger effect = lower value
# In short: as §2
# NIH3T3 [2] = experiment: as above; settings: Five cell lines viability, CellTiter-Glo ATP luminescence, 48-72 h; max response: stronger effect = lower value
# In short: as §2
# HACAT [3] = experiment: qHTS assay to identify novel small-molecules to repurpose for Merkel cell carcinoma treatment (AID 1296009); settings: MCC and control cell lines, CellTiter-Glo viability, 72 h; series mostly up to 44.8 µM; further: nearly all actives have a fitted effect of over 60% in size; further: potency means the concentration at half of the fitted maximal effect
# In short: (§3)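 72 hr, 37 degree celsius; NPC 8-pt / MIPE 11-pt dose response; compound pinned in DMSO; CellTiter-Glo, 10 min RT, luminescence; normalized to no-cell and DMSO controls.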
# HEK293T = experiment: as above; settings: MCC and control cell lines, CellTiter-Glo viability, 72 h; at 44.8 µM (top of the series) unless noted
# In short: as §3
# MCC-13 = experiment: as above; settings: MCC and control cell lines, CellTiter-Glo viability, 72 h; series mostly up to 46 µM
# In short: as §3
# MCC-26 = experiment: as above; settings: MCC and control cell lines, CellTiter-Glo viability, 72 h; series mostly up to 46 µM
# In short: as §3
# MKL-1 = experiment: as above; settings: MCC and control cell lines, CellTiter-Glo viability, 72 h; series mostly up to 46 µM
# In short: as §3
# MKL-2 = experiment: as above; settings: MCC and control cell lines, CellTiter-Glo viability, 72 h; series mostly up to 46 µM
# In short: as §3
# UISO = experiment: as above; settings: MCC and control cell lines, CellTiter-Glo viability, 72 h; series mostly up to 46 µM
# In short: as §3
# WaGa = experiment: as above; settings: MCC and control cell lines, CellTiter-Glo viability, 72 h; series mostly up to 46 µM
# In short: as §3
# C33A = experiment: Primary qHTS to identify gynecologic anti-cancer compounds using libraries of approved drugs and bioactive compounds (AID 1345084); settings: Gynecologic cancer cell panel viability, ATPlite luminescence, 48 h; series mostly up to 57.5 µM; further: nearly all actives have a fitted effect of over 55% in size
# In short: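 48 h compound exposure at 37 C, 5% CO2; five-point qHTS. ATPlite luminescence readout of cell ATP.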
# NIH3T3 [4] = experiment: qHTS assay to identify novel small-molecules to repurpose for Merkel cell carcinoma treatment (AID 1296009); settings: MCC and control cell lines, CellTiter-Glo viability, 72 h; series mostly up to 44.8 µM; further: nearly all actives have a fitted effect of over 60% in size; further: potency means the concentration at half of the fitted maximal effect
# In short: as §3
smiles,measurement,setting,value
C[C@](N)(Cc1ccc(O)c(O)c1)C(=O)O,Potency,SC27B,inactive
same,Potency,TAB109,inactive
same,Potency,TAB113,inactive
same,Potency,TAB165,inactive
same,Potency,W2,inactive
same,max response,CRL-7250,-8.13% (inactive) and -6.61% (inactive)
same,max response,HEK293,-6.72% (inactive)
same,outcome,HEK293,inactive
same,max response,HaCat [1],-5.55% (inactive)
same,outcome,HaCat [1],inactive
same,max response,KB-3-1,-5.5% (inactive) and -5.11% (inactive)
same,max response,NIH3T3 [2],4.4% (inactive)
same,outcome,HACAT [3],inactive
same,outcome,HEK293T,inactive
same,Potency,MCC-13,inactive
same,Potency,MCC-26,inactive
same,Potency,MKL-1,inactive
same,Potency,MKL-2,inactive
same,Potency,UISO,inactive
same,Potency,WaGa,inactive
same,Potency,C33A,inactive
NC12CC3CC(CC(C3)C1)C2,Potency,SC27B,inactive
same,Potency,TAB109,inactive
same,Potency,TAB113,inactive
same,Potency,TAB165,inactive
same,Potency,W2,inactive
same,outcome,CRL-7250,inactive
same,max response,HEK293,1.92% (inactive)
same,outcome,HEK293,inactive
same,max response,HaCat [1],3.56% (inactive)
same,outcome,HaCat [1],inactive
same,max response,KB-3-1,5.54% (inactive) and 19.1% (inactive)
same,max response,NIH3T3 [2],1.39% (inactive)
same,outcome,NIH3T3 [2],inactive
same,outcome,HACAT [3],inactive
same,outcome,HEK293T,inactive
same,Potency,MCC-13,inactive
same,Potency,MCC-26,inactive
same,Potency,MKL-1,inactive
same,Potency,MKL-2,inactive
same,outcome,NIH3T3 [4],inactive
same,Potency,UISO,inactive
same,Potency,WaGa,inactive
same,Potency,C33A,inactive
O=c1c(O)c(-c2ccc(O)c(O)c2)oc2cc(O)cc(O)c12,Potency,TAB165,7.08 µM (active)
same,max response,CRL-7250,-43% (inactive)
same,outcome,CRL-7250,inactive
same,max response,HEK293,-3.52% (inactive) and -1.32% (inactive)
same,max response,HaCat [1],-5.77% (inactive) and -18.7% (inactive)
same,max response,KB-3-1,4.77% (inactive) and 21.1% (inactive)
same,max response,NIH3T3 [2],-3.23% (inactive)
same,Potency,MCC-13,inactive
same,Potency,MCC-26,inactive
same,Potency,MKL-1,inactive
same,Potency,MKL-2,inactive
same,Potency,UISO,inactive
same,Potency,WaGa,inactive
same,Potency,C33A,inactive
CN1CCN(CCCN2c3ccccc3Sc3ccc(Cl)cc32)CC1,max response,CRL-7250,-6.94% (inactive)
same,outcome,CRL-7250,inactive
same,Potency,HEK293,14.8 µM (active)
same,max response,HaCat [1],0.937% (inactive)
same,outcome,HaCat [1],inactive
same,max response,NIH3T3 [2],-25.1% (inactive)
same,outcome,HACAT [3],inactive
same,Potency,MCC-13,inactive
same,Potency,MCC-26,inactive
same,Potency,MKL-1,16.6 µM (active)
same,Potency,MKL-2,11.8 µM (active)
same,Potency,UISO,inactive
same,Potency,C33A,inactive
Cn1ccc2cc3c(cc21)CCN3C(=O)Nc1cccnc1,max response,CRL-7250,-6.32% (inactive)
same,outcome,CRL-7250,inactive
same,max response,HEK293,-20.9% (inactive)
same,outcome,HEK293,inactive
same,max response,HaCat [1],-2.9% (inactive)
same,max response,KB-3-1,29.1% (inactive) and 8.13% (inactive)
same,max response,NIH3T3 [2],0.531% (inactive)
same,outcome,NIH3T3 [2],inactive
same,outcome,HEK293T,inactive
same,Potency,MCC-13,inactive
same,Potency,MCC-26,inactive
same,Potency,MKL-1,inactive
same,Potency,MKL-2,inactive
same,outcome,NIH3T3 [4],inactive
same,Potency,UISO,inactive
same,Potency,WaGa,inactive
same,Potency,C33A,inactive
Cn1cnc2c1c(=O)[nH]c(=O)n2C,Potency,SC27B,inactive
same,Potency,TAB109,inactive
same,Potency,TAB113,inactive
same,Potency,TAB165,inactive
same,Potency,W2,inactive
same,outcome,CRL-7250,inactive
same,Potency,HEK293,9.35 µM (active)
same,max response,HEK293,1.79% (inactive)
same,outcome,HaCat [1],inactive
same,Potency,KB-3-1,20.9 µM (active)
same,max response,KB-3-1,6.57% (inactive)
same,Potency,NIH3T3 [2],26.4 µM (active)
same,max response,NIH3T3 [2],1.38% (inactive)
same,outcome,HACAT [3],inactive
same,Potency,MCC-13,inactive
same,Potency,MCC-26,inactive
same,Potency,MKL-1,inactive
same,Potency,MKL-2,inactive
same,Potency,UISO,inactive
same,Potency,WaGa,inactive
same,Potency,C33A,inactive
NCCCCCC(=O)O,Potency,SC27B,inactive
same,Potency,TAB109,inactive
same,Potency,TAB113,inactive
same,Potency,TAB165,inactive
same,Potency,W2,inactive
same,max response,CRL-7250,-1.72% (inactive)
same,outcome,CRL-7250,inactive
same,max response,HEK293,-1.96% (inactive) and 0.967% (inactive)
same,outcome,HaCat [1],inactive
same,max response,KB-3-1,14.6% (inactive) and 4.29% (inactive)
same,max response,NIH3T3 [2],-2.83% (inactive) and -5.79% (inactive)
same,outcome,HACAT [3],inactive
same,Potency,MCC-13,inactive
same,Potency,MCC-26,inactive
same,Potency,MKL-1,inactive
same,Potency,MKL-2,inactive
same,Potency,UISO,inactive
same,Potency,WaGa,inactive
same,Potency,C33A,inactive
CCCNCC(O)COc1ccccc1C(=O)CCc1ccccc1 (configuration not stated),Potency,SC27B,0.891 µM (active)
same,Potency,TAB109,0.794 µM (active)
same,Potency,TAB113,0.794 µM (active)
same,Potency,TAB165,0.447 µM (active)
same,Potency,W2,0.379 µM (active)
same,max response,CRL-7250,-5.96% (inactive)
same,outcome,CRL-7250,inactive
same,Potency,HEK293,21.1 µM (active)
same,max response,HaCat [1],-2.94% (inactive)
same,outcome,HaCat [1],inactive
same,max response,KB-3-1,-15.9% (inactive) and 1.74% (inactive)
same,max response,NIH3T3 [2],-20.3% (inactive) and -9.95% (inactive)
same,outcome,HACAT [3],inactive
same,Potency,MCC-13,inactive
same,Potency,MCC-26,inactive
same,Potency,MKL-1,inactive
same,Potency,MKL-2,inactive
same,Potency,UISO,inactive
same,Potency,WaGa,inactive
same,Potency,C33A,inactive
CC(=O)OCC(CCn1cnc2cnc(N)nc21)COC(C)=O,Potency,SC27B,inactive
same,Potency,TAB109,inactive
same,Potency,TAB113,inactive
same,Potency,TAB165,inactive
same,Potency,W2,inactive
same,max response,CRL-7250,3.84% (inactive)
same,outcome,CRL-7250,inactive
same,outcome,HEK293,inactive
same,max response,HaCat [1],1.33% (inactive) and 3.92% (inactive)
same,max response,KB-3-1,12.3% (inactive) and 3.49% (inactive)
same,max response,NIH3T3 [2],3.32% (inactive)
same,outcome,NIH3T3 [2],inactive
same,outcome,HEK293T,inactive
same,Potency,MCC-13,inactive
same,Potency,MCC-26,inactive
same,Potency,MKL-1,inactive
same,Potency,MKL-2,inactive
same,outcome,NIH3T3 [4],inactive
same,Potency,UISO,inactive
same,Potency,WaGa,inactive
same,Potency,C33A,inactive
Nc1nc2c(ncn2COC(CO)CO)c(=O)[nH]1,Potency,SC27B,inactive
same,Potency,TAB109,inactive
same,Potency,TAB113,inactive
same,Potency,TAB165,inactive
same,Potency,W2,inactive
same,max response,CRL-7250,1.91% (inactive)
same,Potency,HEK293,0.132 µM (active)
same,max response,HEK293,-8.08% (inactive)
same,max response,HaCat [1],-15.7% (inactive)
same,max response,KB-3-1,5.82% (inactive)
same,max response,NIH3T3 [2],-3.13% (inactive)
same,Potency,MCC-13,inactive and 20.9 µM (active)
same,Potency,MCC-26,inactive
same,Potency,MKL-1,inactive
same,Potency,MKL-2,inactive and 7.43 µM (active)
same,Potency,UISO,inactive and 18.7 µM (active)
same,Potency,WaGa,inactive
same,Potency,C33A,inactive
